Screens from PubChem BioAssay.
Compounds with a hit are over-represented: about 8.3% of the library has one in this group of screens.
VP16 counter: VP16 counterscreen qHTS for inhibitors of ROR gamma transcriptional activity; Drosophila S2 Gal4-VP16 UAS-luciferase, luminescence, 20 h; Potency, µM (doses to about 53.6 µM), usual class: inhibitors; 310,000 tested, 3.5% active;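 further: Gal4-VP16 expression switched on by copper sulfate through the metallothionein promoter; nearly all actives have a fitted effect of over 50% in size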
Giardia killer: Small Molecules that selectively kill Giardia lamblia: qHTS; Giardia lamblia trophozoite viability; activity change, % at 7.66 µM, hits read low; 340,000 tested, 0.15% active; in the data active means activity change below about -80%; inconclusive means between about -30% and that limit;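 further: parasites exposed to compound for two days anaerobically before the ATP read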
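Killing of trophozoites was scored by loss of ATP luminescence after a 48 hrs anaerobic exposure to compounds at 37 deg C, using 100 cells per well.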
SW480 rerep: A quantitative high throughput screen for small molecules that induce DNA re-replication in SW480 colon adenocarcinoma cells; SW480 DNA re-replication, Hoechst DNA content imaging, 48 h; Potency, µM (top dose mostly 46.1 µM), hits mostly activators; 340,000 tested, 1.8% active; AID 624297, 2012; further: nearly all actives have a fitted effect of over 55% in size
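First, 250 cells per well were seeded. Next, compound or vehicle (23 nL) was pinned in, plates sat 48 hr at 37 C. Finally Hoechst was added for 40 min before fluorescence scanning.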
Chronic BCR inh: qHTS Assay to Find Inhibitors of Chronic Active B-Cell Receptor Signaling; AID 493014, 2011; ABC-DLBCL IkBa-CBG/CBR reporter, luminescence ratio, 4 h; 340,000 tested, 0.05% active; Potency, µM (titrated, usually from 46.1 µM), hits mostly inhibitors; active means well fitted inhibition curve with a large enough effect in the signal ratio, with a control signal flat, not every such curve was filed as active; inconclusive means small, poorly fitted or top-dose-only effect, or effect the other way, or a change in a side signal; the % refers to the signal ratio
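Cell line TMD8 (human ABC DLBCL), stably expressing tet-inducible CBG68-IkBa fusion and CBR; IMDM/0.5% FBS; cpd up to 46 uM; dox induction, 4 h, 37C/5% CO2; dual luminescence; green/red ratio; MG132 control.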
RORg inh: qHTS for inhibitors of ROR gamma transcriptional activity; Drosophila S2 Gal4-RORgamma UAS-luciferase reporter, 20 h; Potency, µM (titrated, usually from 53.6 µM), actives largely listed as inhibitors; 310,000 tested, 5.4% active; AID 2551, 2010; further: nearly all actives have a fitted effect of over 60% in size
Target sequence (P51450 whole entry, looked up, the tested form may be a part): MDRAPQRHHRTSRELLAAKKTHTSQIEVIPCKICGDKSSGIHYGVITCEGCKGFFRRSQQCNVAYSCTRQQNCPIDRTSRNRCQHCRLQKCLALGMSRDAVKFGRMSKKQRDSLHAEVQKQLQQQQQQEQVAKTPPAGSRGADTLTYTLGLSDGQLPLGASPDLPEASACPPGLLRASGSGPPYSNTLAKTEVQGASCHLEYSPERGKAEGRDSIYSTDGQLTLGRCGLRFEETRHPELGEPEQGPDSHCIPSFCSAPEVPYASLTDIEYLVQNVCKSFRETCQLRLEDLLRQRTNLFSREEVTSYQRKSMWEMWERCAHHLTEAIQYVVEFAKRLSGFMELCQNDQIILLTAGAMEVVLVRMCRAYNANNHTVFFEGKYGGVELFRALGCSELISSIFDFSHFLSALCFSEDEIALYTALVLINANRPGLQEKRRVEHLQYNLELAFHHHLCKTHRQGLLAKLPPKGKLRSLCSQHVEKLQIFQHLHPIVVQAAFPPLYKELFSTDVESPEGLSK
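Compounds are pin-transferred onto Drosophila Schneider cells expressing a copper-inducible Gal4–ROR gamma transactivation domain fusion. After 1 hr, copper sulfate is added to 700 uM final; luciferase is read 20 hr later.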
MCF10A rereplic: A quantitative high throughput screen for small molecules that induce DNA re-replication in MCF 10a normal breast cells | MCF 10A DNA re-replication, Hoechst nuclear intensity, 48 h | Potency, µM (series often up to 46.1 µM), hits mostly activators | 350,000 tested, 2.9% active | AID 624296, 2012; further: nearly all actives have a fitted effect of over 50% in size
Numbers stand for hits; 0 = inactive; ? = inconclusive; - = not tested or not shown; [ ] = another dose, or the depositor's remark. Unless noted, the call rests on the fitted dose curve; in most records, active means well fitted curve in the direction sought with a large enough effect; inconclusive means small, poorly fitted or top-dose-only effect, or another doubt; inactive means no such curve, though single readings can be large; an effect the other way counts as inactive or inconclusive.

SMILES | VP16 counter | Giardia killer | SW480 rerep | Chronic BCR inh | RORg inh | MCF10A rereplic
Cc1cc(Cl)nc(Cl)c1C(=O)N1CCOCC1 | 0 | 0 | 0 | 0 | 0 | 0
O=C(CCc1ccccc1)NC(NC(=S)Nc1ccc(Br)cc1)C(Cl)(Cl)Cl (centres undefined) | 4.5µM | 0 | 0 | ? | ? | 0
C=CCNC(=S)NCc1ccccc1OC | ? | 0 | 0 | 0 | 11µM | ?
C=CCc1cccc(/C=N/NC(=O)c2ccc3nc[nH]c3c2)c1O | ? | 0 | ? | 0 | ? | 21µM
Fc1ccc(-c2nnc(Cc3nnc(-c4ccc(F)cc4)o3)o2)cc1 | ? | 0 | 0 | 0 | 5µM | 0
CCOC(=O)c1[nH]cnc1C(=O)Nc1ccc([N+](=O)[O-])cc1 | 0 | 0 | 0 | ? | 0 | ?
COc1cc2c(cc1OC)-c1n[nH]c(=S)n1C(C)(C)C2 | ? | 0 | 0 | ? | 7.94µM | 0
COC(=O)C1=C(C(=O)OC)[C@@H]2Nc3ccccc3[C@@]23C[C@@H](C(=O)OC)N(C(=O)CC(C)C)C3=N1 | - | 0 | 0 | - | - | 0
CC1CN(C(=O)COC(=O)c2ccc(Cl)nc2)CC(C)O1 (centres undefined) | 0 | 0 | 0 | 0 | 0 | ?
O=C(Nc1nnc(SCc2ccccc2F)s1)C1=COCCO1 | ? | 0 | 0 | ? | ? | 0
O=C(Cc1ccc(NC2=NC3CS(=O)(=O)CC3S2)cc1)NCCc1ccccc1 (centres undefined) | 0 | 0 | 0 | 0 | 0 | 0
Cc1ccc2nc(SCC(=O)c3ccc(O)cc3O)[nH]c2c1 | 3.2µM | 0 | 0 | ? | 0 | ?
Cn1c(Cl)c(/C=N/OC(=O)c2ccc(Cl)cc2)c2ccccc21 | 0 | 0 | 0 | 0 | 0 | ?
O=C(Nc1ccccc1)N1CC[C@@]2(CCCN(C(=O)c3cc(C(F)(F)F)cc(C(F)(F)F)c3)C2)C1 | 0 | - | - | - | 0 | -
Nc1nc(-c2ccccc2)c(-c2ccccc2)o1 | 0 | 0 | 0 | ? | 0 | 0
Cc1ccc(C)c(NC(=O)CN(C)C(=O)c2ccc(S(=O)(=O)N3CCCCCC3)cc2)c1 | - | 0 | 0 | 0 | - | 0
Cc1cccc(C(=O)N2[C@@H](C(C)C)COc3cc(Br)ccc3S2(=O)=O)c1 | - | 0 | 0 | - | - | 8.2µM
CCc1ccc2nc(N3C(=O)C(O)=C(C(=O)c4ccco4)C3c3cccs3)sc2c1 (centres undefined) | ? | 0 | 0 | ? | ? | 15µM
Cc1cc(CC(=O)O)c(C)n1-c1ccc(Cl)cc1 | 0 | - | 0 | - | 0 | 0
Cn1c2ccccc2c(=O)c2cc(C#CC3(O)CCCCC3)ccc21 | 16µM | ? | ? | ? | 11µM | ?
O=C(O)c1ccccc1C(=O)Nc1ccccc1 | 0 | 0 | 0 | ? | 0 | 0
Oc1ccccc1/C=N/Nc1ccnc(SCc2ccccc2)n1 | 0.32µM | 0 | ? | ? | 0.35µM | 0
CSc1cccc(CN2CCC(CCC(=O)NC3CC3)CC2)c1 | 0 | 0 | 0 | 0 | 0 | 0
Cc1c(N=C=O)cccc1N=C=O | 0 | - | - | - | 0 | -
CCCCCCCn1c(NC(=O)CC)nc2ccccc21 | 0.63µM | 0 | 0 | ? | 0.089µM | 6.5µM
SMILES | VP16 counter | Giardia killer | SW480 rerep | Chronic BCR inh | RORg inh | MCF10A rereplic
Cc1ccc2nc(-c3ccc(NC(=O)CN4C(=O)c5ccccc5C4=O)cc3)sc2c1 | ? | 0 | 21µM | ? | ? | 16µM
COc1ccc(N2CCN(C(=O)c3ccc(Cn4c(=S)[nH]c5ccc(N6CCOCC6)cc5c4=O)cc3)CC2)cc1 | 0 | 0 | 0 | ? | 0 | ?
O=C(/C=C/c1ccccc1)NC(=S)NNC(=O)c1cnccn1 | 0 | 0 | 0 | ? | 0 | 0
O=C(CSc1nnc(NC(=O)C2CC(=O)N(c3ccc(F)cc3)C2)s1)NCc1ccco1 (centres undefined) | 0 | 0 | 0 | 0 | 0 | 0
CCCc1cc(=O)n2[nH]c(NC(=O)c3ccco3)nc2n1 | 0 | 0 | 0 | ? | 0 | 0
Cc1c(Cl)cccc1NC(=S)NNS(=O)(=O)c1ccc([N+](=O)[O-])cc1 | 7.1µM | 0 | 0 | ? | 4.5µM | 0
Cc1cc(-c2c(C)[nH]n(-c3ccccc3)c2=O)n[nH]1 | 1µM | 0 | ? | 0 | 0.4µM | ?
COc1cc(/C=N/NC(N)=S)ccc1OCC(=O)Nc1ccc(C)c(C)c1 | ? | 0 | ? | - | 11µM | 15µM
COc1ccc(CCN(C)C(=O)C2CCN(Cc3cccc(OC)c3OC)CC2)cc1OC | 0 | 0 | 0 | ? | 0 | 0
COc1ccc(/C=C/c2c(-c3ccc(OC)cc3)oc3ccc(-c4ccc(OC)cc4)cc23)cc1 | 0 | 0 | ? | 0 | 0 | ?
CCc1nc(N2CCN(C(=O)c3ccccc3)CC2)c2c3c(sc2n1)CCCC3 | 0 | 0 | 0 | ? | 0 | ?
CC(C)Cn1c(SC(C)C(=O)Nc2ccc3c(c2)OCCO3)nc2ccccc2c1=O (centres undefined) | 0 | 0 | 0 | ? | 12.6µM | 0
COc1cccc([C@@H]2Oc3ccc(OC)cc3C[C@H]2O)c1 | 0 | - | - | - | 0 | -
Cc1ccc(NC(=O)CCC(=O)NNC(=O)COc2ccc([N+](=O)[O-])cc2)c(C)c1 | 0 | 0 | 0 | 0 | 0 | 1.6µM
COc1ccc(CC(=O)NC(=S)Nc2ccc(S(=O)(=O)NC(C)(C)C)cc2)cc1 | 0 | 0 | 0 | 0 | 13µM | 0
CCOC(=O)c1c(-c2ccc(C)o2)csc1NC(=O)CN1CCCCC1 | 0 | 0 | 0 | 0 | 0 | 23.1µM
CCOC(=O)c1ccc(NC(=O)CN2C(=O)CN(C(C)=O)C2=S)cc1 | 0 | 0 | 0 | ? | 0 | 0
COc1ccc(S(=O)(=O)N2CCOCC2)cc1NC(=O)COC(=O)CCS(=O)(=O)c1ccc(C)cc1 | - | 0 | 0 | - | - | 0
N=C1SC(CC(=O)Nc2ccccc2[N+](=O)[O-])C(=O)N1c1ccccc1 (centres undefined) | 0 | 0 | 0 | 0 | 0 | 0
CC(C)(C)c1csc(NC(=O)c2ccc3nccnc3c2)n1 | 0 | 0 | 0 | ? | 0 | ?
O=C(NCCc1ccc(Cl)cc1)C1=CC=CN2CCS(=O)(=O)N=C12 | - | 0 | 0 | 0 | - | 0
CCN1CCN(c2ccc(S(=O)(=O)N3CCCCC3)cc2NC(=O)COc2ccccc2)CC1 | - | 0 | 0 | 0 | - | 0
CCCNS(=O)(=O)c1cccc(C(=O)OCc2cc(=O)oc3cc(OC)ccc23)c1 | 0 | 0 | ? | 13µM | 0 | 7.3µM
CN(C)c1oc(-c2ccccc2Cl)nc1C#N | 0 | 0 | 0 | ? | 0 | 0
